Structures are written as SMILES. Inconclusive results are not listed. Calls of active or inactive are those of the source. Calls come from the whole dose curve; as a rule, active = well fitted inhibition curve with a large enough effect; inconclusive = small, poorly fitted or top-dose-only effect; inactive = flat fitted curve, though single readings scatter. Where a SMILES comes first, the peptide text is derived from it. The star is where a group is joined. AFC = O=c1cc(C(F)(F)F)c2ccc(N*)cc2o1
% is set by controls: 0 for no effect and ±100 for the full control effect.

Sequence of Calcium and integrin-binding protein 1 (Homo sapiens) (Q99828 whole entry, looked up): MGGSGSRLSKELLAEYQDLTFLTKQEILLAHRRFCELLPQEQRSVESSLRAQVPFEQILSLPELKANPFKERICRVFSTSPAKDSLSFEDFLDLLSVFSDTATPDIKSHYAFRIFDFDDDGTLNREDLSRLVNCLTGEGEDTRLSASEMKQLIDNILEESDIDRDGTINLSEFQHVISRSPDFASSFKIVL

The assay addresses Calcium and integrin-binding protein 1 (Homo sapiens) (UniProt Q99828). The experiment in a line: Primary qHTS for Identification of Calcium Integrin Binding Protein 1 (CIB1) Competitor (AID 1508620).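 Note: GST tagged CIB1 binding a fluorescein labelled alphaIIb integrin peptide tracer; top concentration of the series differs between compounds.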 The note with it: CIB1-GST / FITC-alphaIIb peptide fluorescence polarization; series mostly up to 57.7 µM; activity change, negative = inhibition: at the top concentration. The gist of the method: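 Fluorescence polarization competition: CIB1-GST (1 uM final) preincubated with compound 15 min at room temperature, then FITC-labeled alphaIIb peptide (100 nM final) added for another 15 min. Polarization read at Ex 480/Em 540.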
For the molecule `C=C(C)[C@@H]1CC[C@](C)(O)[C@@H](OC(=O)c2ccccc2)C1`, the “activity change, negative = inhibition” value was 1.43% [at 114 µM] (inactive).
In the case of `C/C=C/C=C/C(CC(=O)O)Nc1ccc(C=O)cc1` (stereo not given), the “activity change, negative = inhibition” value was -5.67% [at 114 µM] (inactive).
Turning to `COc1cc(N2CCC(N(C)C)CC2)ccc1Nc1ncc(Cl)c(Nc2ccccc2P(C)(C)=O)n1`, the Potency result is “inactive”.
As for `CC1=CCC2C(C)(CO)CCCC2(C)C1CC12OC1C(O)C(CO)=CC2O` (stereo not given), the “activity change, negative = inhibition” value was 3.87% (inactive).
Still for that read-out and setting: for `COc1ccc([C@H]2Cc3cccc(O)c3C(=O)O2)cc1` the value was -2.8% [at 114 µM] (inactive); for `COc1cc(/C=C/C(=O)OC[C@H]2O[C@H](O[C@]3(CO)O[C@H](CO)[C@@H](O)[C@@H]3O)[C@H](O)[C@@H](O)[C@@H]2O)cc(OC)c1O`, -0.413% (inactive); for `COc1cc(C2Oc3c(OC)cc(/C=C/C(=O)OC[C@H]4O[C@@H](OC(C)(C)C(=O)O)[C@H](O)[C@@H](O)[C@@H]4O)cc3C2CO)ccc1O` (stereo not given in full), 0.591% [at 30.2 µM] (inactive).
Consider `CC1=C2C(=O)O[C@@H](c3ccoc3)[C@]2(C)CCC1`, for which the Potency entry was “inactive”.
In the case of `CC(C)(C)c1cc(CN2CCN(CC(O)c3ccc(Cl)cc3)CC2)cc(C(C)(C)C)c1O` (stereo not given), the “activity change, negative = inhibition” value was -4.52% [at 114 µM] (inactive).
For `COc1ccc(C)c2sc(NC(=O)c3ccncc3)nc12`, the “activity change, negative = inhibition” value is 1.1% [at 114 µM] (inactive).
Still for that read-out and setting: for `OC1COC(OCC2OC(OCCc3ccccc3)C(O)C(O)C2O)C(O)C1O` (stereo not given) the value was 1.11% (inactive).
For `COc1cc(/C=C/C(=O)OC(C)(C)C(OC2OC(CO)C(O)C(O)C2O)C(=O)OCc2ccc(OC3OC(CO)C(O)C(O)C3O)cc2)ccc1O` (stereo not given), the “activity change, negative = inhibition” value is -2.54% [at 30.2 µM] (inactive).
On the same count and under the same terms, for `C=C1C(OC(C)=O)C(=O)C2C(C)(C)C(OC(C)=O)CCC2(C)C1CC(OC(C)=O)/C(C)=C/COC(C)=O` (stereo not given) the value was -2.52% (inactive).
For the molecule `CCCCN(CCCC)C(=O)CN1C[C@H](c2ccc3c(c2)OCO3)[C@@H](C(=O)O)[C@@H]1c1ccc(OC)cc1`, the Potency entry is “inactive”.
For the molecule `CC(C)(O)c1ccc2c(c1)C(=O)CC1[C@](C)(CO)CCC[C@]21C` (stereo not given in full), the “activity change, negative = inhibition” value is -12.6% (inactive).
Same read-out and setting: to `COC(=O)C1=CO[C@@H](O[C@@H]2O[C@H](COC(=O)/C=C/c3cc(OC)c(O)c(OC)c3)[C@@H](O)[C@H](O)[C@H]2O)[C@@H]2C(CO)=CC[C@H]12` belongs 0.0968% [at 30.2 µM] (inactive).
Same read-out and setting: to `CC(=O)N[C@@H](CC(C)C)C(=O)N[C@@H](CCC(=O)O)C(=O)N[C@@H](CCC(=O)O)C(=O)N[C@@H](CC(=O)O)C(=O)Nc1ccc2c(C(F)(F)F)cc(=O)oc2c1` (Ac-LEED-{AFC}) belongs -13% [at 114 µM] (inactive); to `CC(C)[C@@H](C)/C=C/[C@@H](C)[C@H]1CC[C@H]2C3=CC=C4C[C@@H](O)CC[C@]4(C)[C@H]3CC[C@]12C`, 4.59% (inactive).
On the same count and under the same terms, to `COc1cc(NC(=O)c2ccccn2)ccc1Cl` belongs -5.31% [at 114 µM] (inactive); to `CC1(C)O[C@@]2(C)CC[C@@H]1C[C@@H]2OC1OC(CO)C(O)C(O)C1O` (stereo not given in full), -1.66% (inactive).
With `Cc1nnc(C(C)C)n1C1CC2CCC(C1)N2CC[C@H](NC(=O)C1CCC(F)(F)CC1)c1ccccc1` (stereo not given in full), the “activity change, negative = inhibition” value is 5.84% [at 114 µM] (inactive).
Turning to `O=c1c2ccccc2nc2n1CCC2O` (stereo not given), the “activity change, negative = inhibition” value is 4.63% [at 228 µM] (inactive).
With `CC(C)C1=CC2=CCC3[C@](C)(CCC[C@@]3(C)C(=O)O)C2CC1O` (stereo not given in full), the “activity change, negative = inhibition” value was 1.9% (inactive).
With `Cc1cn2c(N)c(Cl)cc(C(=O)NCC3CCN(CC(C)C)CC3)c2n1`, the “activity change, negative = inhibition” value was -1.12% [at 114 µM] (inactive).
With `COC1CCCC/C(C)=C/C2C=C(C)C(C)C3C(CC(C)C)NC(=O)C23C(=O)C1` (stereo not given), the “activity change, negative = inhibition” value is -2.13% (inactive).
With `Cc1cc(C)c(S(=O)(=O)N(Cc2ccc(-c3cccc(S(C)(=O)=O)c3)cc2)Cc2ccc(C(F)(F)F)o2)c(C)c1`, the “activity change, negative = inhibition” value was -0.923% [at 114 µM] (inactive).
The same measure, in the same setting: for `NC(=O)[C@H]1CCCCc2c1[nH]c1ccc(Cl)cc21` the value was -7.03% (inactive).
With `CC1=CCC2C(C)(CO)CCCC2(CO)C1CO` (stereo not given), the “activity change, negative = inhibition” value is -6.49% [at 114 µM] (inactive).
`COc1cc(C/C(=C/NC(C)=O)N(CC(=O)Cc2ccccc2)C(C)=O)cc2c1OCO2`: the “activity change, negative = inhibition” value was 5.25% (inactive).
Same read-out and setting: to `CC(/C=C/C1(O)C(C)CC(O)CC1(C)C)OC1OC(CO)C(O)C(O)C1O` (stereo not given) belongs -5.87% (inactive).
Take `COc1ccccc1CC(C(=O)O)N(C)C(=O)c1ccccc1` (stereo not given): the “activity change, negative = inhibition” value was 1.66% (inactive).
For `COc1ccccc1[C@@H]1C2=C(CC(C)(C)CC2=O)Nc2n[nH]c(C(F)(F)F)c21`, the “activity change, negative = inhibition” value is -2.11% [at 114 µM] (inactive).
Same read-out and setting: to `C/C=C(\C)C(=O)O[C@@H](C)[C@H]1CC[C@]2(O)C3CCC4C[C@@H](OC5CC(OC)C(OC6CC(OC)C(OC7CC(OC)C(OC8OC(C)C(OC9OC(CO)C(O)C(O)C9O)C(OC)C8O)C(C)O7)C(C)O6)C(C)O5)CC[C@]4(C)C3[C@H](O)[C@@H](O)[C@]12C` (stereo not given in full) belongs -0.005% [at 12.4 µM] (inactive).
Take `CC1=CC(=O)CC(C)(CO[C@@H]2O[C@H](CO)[C@@H](O)[C@H](O)[C@H]2O)C1(O)/C=C/C(C)=C/C(=O)O` (stereo not given in full): the “activity change, negative = inhibition” value is 1.4% (inactive).
`CCOc1ccc(-c2ccc(Cn3c(CC(C)(C)C(=O)O)c(SC(C)(C)C)c4cc(OCc5ccc(C)cn5)ccc43)cc2)cn1`: the Potency result is “inactive”.
Turning to `COc1ccc(C(OC2OC(CO)C(O)C(O)C2O)C(C)O)cc1` (stereo not given), the “activity change, negative = inhibition” value was -3.42% (inactive).
Still for that read-out and setting: to `CC1=CC(=O)CC(C)(C)C1CCC(C)OC1OC(COC(=O)c2cc(O)c(O)c(O)c2)C(O)C(O)C1O` (stereo not given) belongs -5.6% (inactive); to `C=C1[C@H]2[C@H](O[C@@H]3O[C@H](COC(=O)/C=C/c4cc(OC)c(O)c(OC)c4)[C@@H](O)[C@H](O)[C@H]3O)OC=C(C(=O)O)[C@H]2C[C@@H]1O`, -7.13% [at 30.2 µM] (inactive); to `CC1CCC2C(C)(C)C(O)CCC2(C)C12Cc1c(O)cc3c(c1O2)C(N)=NC3` (stereo not given), 2.43% (inactive).
Same read-out and setting: to `Cn1c(=O)c2nc(/C=C/c3cccc(Cl)c3)n(C)c2n(C)c1=O` belongs 0.519% [at 228 µM] (inactive).

(Values after PubChem BioAssay (NCATS).)
